SENP6 block = SENP6 protease inhibition; Recombinant SENP6 catalytic domain, aminoluciferin luminescence; inhibition, % at 10 µM; 1.8% of 330,000 active;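 active means inhibition above about 50% at the single tested dose, limit read from the data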;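 further: plate controls were DMSO wells with enzyme for no effect and DMSO wells lacking enzyme for full effect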
Target sequence (Q9GZR1 628-1112 limits assumed): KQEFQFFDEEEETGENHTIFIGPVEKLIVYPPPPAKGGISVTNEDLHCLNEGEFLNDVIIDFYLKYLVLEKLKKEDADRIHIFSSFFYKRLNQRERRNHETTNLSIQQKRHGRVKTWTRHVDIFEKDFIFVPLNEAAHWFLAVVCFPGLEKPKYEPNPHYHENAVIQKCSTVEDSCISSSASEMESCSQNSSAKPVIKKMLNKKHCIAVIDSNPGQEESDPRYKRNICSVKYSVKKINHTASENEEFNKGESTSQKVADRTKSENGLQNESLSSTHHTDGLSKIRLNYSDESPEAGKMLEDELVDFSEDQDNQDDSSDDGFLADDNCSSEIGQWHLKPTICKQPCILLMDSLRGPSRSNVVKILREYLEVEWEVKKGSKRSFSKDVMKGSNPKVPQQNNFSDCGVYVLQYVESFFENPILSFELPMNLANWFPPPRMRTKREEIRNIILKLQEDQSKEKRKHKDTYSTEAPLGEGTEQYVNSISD
SENP8 block-1 = inhibitors of human SENP8 protease; Q96LD8; recombinant SENP8, Nedd8 substrate fluorescence; inhibition, % at 20 µM; 0.64% of 360,000 active; in the data active means inhibition mostly above about 40%, no sharp cut-off; inactive means mostly below about 27%
PPC-1+TRAIL kill = PPC-1 cancer cell killing with TRAIL present | cell killing (% activity), % at 4 µM or 5 µM | 0.41% of 220,000 active | PPC-1 cells + TRAIL, ATPLite viability luminescence;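 active means cell killing above 50% in the first pass at 4 µM, then a duplicate retest at 5 µM averaging 50% or more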;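 further: plate controls were cells with TRAIL plus DMSO for no effect and medium-only wells lacking cells for full effect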
SENP8 block-2 = inhibitors of human SENP8 protease. inhibition, % at 10 µM. purified SENP8, Z-RLRGG-aminoluciferin cleavage, luminescence. 1.2% of 330,000 active. Q96LD8; in the data active means inhibition above about 50%
TRAIL sens C8 = sensitizes caspase-8 expressing cells to TRAIL. NB7+C8 cells + TRAIL, ATPlite viability luminescence. inhibition (viability loss, TRAIL sensitization), % at 10 µM. 1% of 360,000 active;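 active means compounds causing at least 50% loss of cell viability in the single-dose screen, relative to plate controls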
SENP7 block = SENP7 protease inhibition; recombinant SENP7, Z-RLRGG-aminoluciferin luminescence, 40 min; inhibition, % at 5 µM; 1.5% of 330,000 active; AID 434973;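 active means inhibition above about 50% at the single test dose, limit read from the data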;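 further: plate controls were DMSO with enzyme for no effect and no enzyme buffer wells for full effect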
Starred values were filed as active, the others as inactive; . = no result given; ! = not active in a repeat. An excerpt weighted towards active compounds, which were near 3% of everything screened.

SMILES	SENP6 block	SENP8 block-1	PPC-1+TRAIL kill	SENP8 block-2	TRAIL sens C8	SENP7 block
COc1ccc(C(=O)NOCc2ccccc2)cc1	19	11	.	4	56*	17
CC1(C)OC2C(CO)OC(n3cnc4c(=S)nc(N)[nH]c43)C2O1 (stereo not given)	.	-24	.	.	11	.
Cc1ccc(NC(=O)C(c2ccccc2)N2CCN(CC(=O)NC3CC3)CC2)cc1 (stereo not given)	-6	10	.	9	-5	-5
Cc1cc(NC(=O)c2ccc3c(c2)OCCO3)no1	43	19	42	5	87*	32
O=C(NCc1ccc(F)cc1)c1cc(C2CCCCN2C(=O)c2ccc(Cl)cc2)on1 (stereo not given)	.	20	.	.	20	.
COc1cc(/C=N/N2CCOCC2)ccc1OCc1ccccc1	13	10	22	-15	18	2
Cc1cc(C)cc(CC(=O)N2CCC2(C)C(=O)NS(=O)(=O)c2ccccc2Cl)c1 (stereo not given)	.	2	.	.	4	.
CCOCCCn1c(=S)[nH]c2cc(C(=O)N3CCN(c4ccccc4)CC3)ccc2c1=O	15	5	.	-4	2	-8
CC(=O)N1CCc2cc([N+](=O)[O-])ccc21	.	31	.	.	-12	.
COc1ccc(-c2nc(-c3cccnc3)no2)cc1OC	11	-14	9	5	-12	24
COc1cc(NS(=O)(=O)c2ccc(C)cc2)c2c(c1N)C(=O)c1ccccc1C2=O	.	41*	.	.	19	.
CC(NC(=O)CN1CCOCC1)c1ccccc1 (stereo not given)	-7	13	.	-2	-7	3
COc1ccc(/C(N)=N/OC(=O)c2cc(-c3ccccc3)nc3ccccc23)cc1	-27	-96	18	-10	44	-3
COn1c(SCc2ccc(C)cc2C)nc2ccccc2c1=O	-18	15	-13	-9	58*	-7
Fc1cccc(Nc2ncnc3c2cnn3-c2ccccc2)c1	-9	-186	17	-21	25	-9
O=C(NCc1ccccc1)C(=O)Nc1cccc(C(=O)O)c1	93*	23	4	84*	6	93*
O=c1ccc(/C=C/c2ccccc2)nn1Cc1ccccc1	-1	-460	24	4	12	-5
O=C(CN1CCN(S(=O)(=O)c2cccs2)CC1)N1CCCCC1	-1	10	.	-2	0	4
Cc1ccc(S(=O)(=O)NC2=C(N3CCN(c4ccccc4F)CC3)C(=O)c3ccccc3C2=O)cc1	26	46*!	21	0	21	27
Cc1c(OCC(=O)N[C@@H](Cc2c[nH]c3ccccc23)C(=O)O)ccc2c1oc(=O)c1ccccc12	14	-180	.	8	9	11
COc1ccc(C(=O)N2CCC2(C)C(=O)NC(C)C)c(OC)c1 (stereo not given)	.	24	.	.	-8	.
COc1ccc(C2C(C(=O)N3CCC(C)CC3)c3ccccc3C(=O)N2C)cc1 (stereo not given)	6	8	3	-3	54*	-1
C/C(=N\Nc1cc(C)nc(-c2ccccc2O)n1)c1ccccc1O	-6	-34	24	-8	29	-2
CCC(C(=O)O/N=C(\N)c1ccc(C)cc1)c1ccccc1 (stereo not given)	-8	23	4	-16	72*	1
Cc1cc(C)c2c(=N)c3ccccc3n(CCCCCCCCn3c4ccccc4c(=N)c4c(C)cc(C)nc43)c2n1	.	-491	.	.	79*	.
SMILES	SENP6 block	SENP8 block-1	PPC-1+TRAIL kill	SENP8 block-2	TRAIL sens C8	SENP7 block
Nc1ccccc1C(=O)N=Nc1[nH]c(N)c2ccccc12	12	-234	42	7	51*	2
Cc1ccc(NC(=O)Nc2nc3ccc(S(C)(=O)=O)cc3s2)cc1	-18	-47	.	-7	13	12
Cn1cnc([N+](=O)[O-])c1Sc1nc(N)nc2c1ncn2C1CC(O)C(CO)O1 (stereo not given)	.	7	.	.	72*	.
COC(=O)c1ccc2c(c1)C(C)(C)C(/C=C/c1ccc(OC)c(OC)c1OC)=[N+]2C	11	-400	-3	6	67*	6
COc1ccc(-n2nnc3c(SCC(=O)Nc4ccc5c(c4)OCCO5)ncnc32)cc1	54*	.	16	16	.	20
Nc1ccc(N2CCCCC2)c(Cl)c1	-5	4	-2	-2	9	10
CC(C)[C@H](NC(=O)c1ccc(Cl)cc1Cl)C(=O)OCc1nc2ccsc2c(=O)[nH]1	.	3	.	.	6	.
O=C(NC1CCOCC1)C1CCC(=O)N(Cc2cccc(C(F)(F)F)c2)C1 (stereo not given)	1	10	.	6	-5	1
O=Nc1ccc(NO)c2ccccc12	.	-14	.	.	71*	.
CCCCN(CC)S(=O)(=O)c1ccc(C(=O)N=c2sc3cc(NC(C)=O)ccc3n2C)cc1	14	-265	9	-2	61*	1
O=C1/C(=C/c2ccncc2)CCc2ccccc21	50	-5	20	7	21	1
CCC(=O)NC(c1ccc(C)cc1)c1cc([N+](=O)[O-])c2cccnc2c1O (stereo not given)	.	58*	23	.	54*	.
COc1ccccc1-c1noc(-c2ccccc2)n1	92*	17	34	87*	15	93*
O=C1NC(=Nc2ccccc2)S/C1=C\c1cccs1	69*	17	-5	59*	8	43
CCN(CC)CCNc1cccc2sc3ccccc3c(=O)c12	.	44*	.	.	22	.
Cc1ccc(Nc2nc3ccccc3s2)cc1	82*	9	36	72*	34	87*
O=[N+]([O-])c1ccc(S(=O)(=O)Nc2cccc(-c3ccc(N4CCOCC4)nn3)c2)cc1	4	6	.	-4	51*	6
O=C(N/N=C1/C(=O)c2cccc3cccc1c23)c1ccc(Cl)cc1	-35	48*	10	-1	0	-7
O=C1C(=Cc2ccc(F)cc2)CCc2ccccc21	.	9	.	.	80*	.
C=CCn1c(N)c(C(=O)OCCC)c2nc3ccccc3nc21	1	-428	13	-2	3	12
CCOC(=O)c1ccc(Nc2cc(C)nc(-c3ccccc3)n2)cc1	-6	-172	.	-13	26	2
CCCc1c(-c2ccc(O)cc2)nn(-c2ccc(O)cc2)c1-c1ccc(O)cc1	-22	-8	3	4	2	-2
CCOc1ccc(OCC)c(NC(=O)CCSCCc2ccccn2)c1	6	4	8	1	0	-2
CC(C)(C)OC(=O)NCCCCCNC(=O)c1nc[nH]c1C(=O)NCc1ccc(CNC(=O)OC(C)(C)C)cc1	-11	7	.	1	58*	3
Cc1nn(Cc2ccc(Cl)cc2)c(C)c1NC(=O)Cn1nc([N+](=O)[O-])c(Cl)c1C	-3	17	30	-5	0	-5
O=C1c2ccccc2-c2onc3ccc(N4CCCC4)c1c23	.	81*	17	.	-2	.
COc1ccc([C@H]2CC(=O)C=C(/C=C/c3ccc(C(F)(F)F)cc3)C2)cc1	-14	17	.	-10	13	11
N#C/C(=C/C1=C(N2CCOCC2)C(=C/c2cccc([N+](=O)[O-])c2)/CC1)C(=O)Nc1ccccc1F	.	36	.	.	13	.
